Where “and” joins values, the source holds several entries; their conditions need not be identical. Equal entries are not always repeated. Records with an inconclusive call do not appear. Calls of active or inactive are those of the source.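 The calls were made as follows, unless noted: active = normalized viability below 100% at a tested concentration; inactive = the rest.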
Tests used:
[1] = viability loss in pontine glioma line – cell-based, SU-DIPG-XXV, MIPE5.0, CellTiter-Glo, qHTS, dose response (AID 1347065; cut-off not given, nearly all actives have AC50 up to about 26 µM;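 also: cells exposed to compound for 48 hours before ATP readout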); settings: CellTiter-Glo ATP luminescence
[2] = SU-DIPG-VI glioma cell viability, MIPE4.0 library, CellTiter-Glo luminescence, qHTS (AID 1347066; cut-off not given, nearly all actives have AC50 up to about 30 µM;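 also: cells exposed to compound for 48 hours before readout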); settings: CellTiter-Glo ATP luminescence
[3] = JHH-DIPG-1 glioma cell viability, MIPE5.0 library, CellTiter-Glo luminescence, qHTS (AID 1347067; cut-off not given, nearly all actives have AC50 up to about 26 µM;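 also: cells exposed to compound for 48 hours before readout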); settings: JHH-DIPG-1 glioma viability, CellTiter-Glo ATP luminescence
[4] = SU-DIPG-XXV glioma cell viability, MIPE5.0 library, qHTS (AID 1347068; cut-off not given, nearly all actives have IC50 up to about 30 µM)
[5] = sensitizers of A549 cells to miR-34 induction, primary screen, imaging, A549 dox-inducible miR-34, nuclei and caspase counts (AID 1347080;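 active = compounds whose cell count with miR-34 switched on is under 0.7 times the count with it off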); settings: A549 miR-34 inducible, Hoechst nuclei count, 48 h
[6] = modifiers of HSF1 nuclear foci, imaging, Selleck Cancer Library (AID 1347162; in the data active = plate-normalised HSF1 focus index below about 0.46); settings: human cells, at 10 µM; SSMD: measured here: HSF1 foci SSMD mean; cell count: measured here: cell number; plate-normalised HSF1 focus index: stronger effect = lower value
[7] = survival rescue of mitochondrial mutant cells in low glucose, primary screen, MELAS cybrids, Rieske KO mouse fibroblasts, CellTiter-Glo (AID 1508586;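 active = mean z-score across replicates of 1.96 or higher in either the MELAS or the Rieske mutant cell line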;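 also: z relative to plate mean and SD of compound and empty wells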)
[8] = ovarian cancer cell viability with rucaparib, profiling panel, oncology-focused library, rucaparib conditional (AID 1508598); settings: patient-derived ovarian cancer cells, CellTiter-Glo viability, 144 h, stronger effect = lower value
[9] = target: NAD(+) hydrolase SARM1 (Homo sapiens) (UniProt Q6SZW1); experiment: SARM1 TIR NADase inhibitors, cell lysate, NAD-Glo luminescence (AID 1508614;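 active = compound whose remaining NAD level is above about 45 nM, limit read from the data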;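 also: higher remaining NAD means stronger inhibition of SARM1 NADase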); settings: SAM-TIR HEK293T lysate NADase, at 1 µM, stronger effect = higher value
Sequence of NAD(+) hydrolase SARM1 (Homo sapiens) (Q6SZW1 whole entry, looked up): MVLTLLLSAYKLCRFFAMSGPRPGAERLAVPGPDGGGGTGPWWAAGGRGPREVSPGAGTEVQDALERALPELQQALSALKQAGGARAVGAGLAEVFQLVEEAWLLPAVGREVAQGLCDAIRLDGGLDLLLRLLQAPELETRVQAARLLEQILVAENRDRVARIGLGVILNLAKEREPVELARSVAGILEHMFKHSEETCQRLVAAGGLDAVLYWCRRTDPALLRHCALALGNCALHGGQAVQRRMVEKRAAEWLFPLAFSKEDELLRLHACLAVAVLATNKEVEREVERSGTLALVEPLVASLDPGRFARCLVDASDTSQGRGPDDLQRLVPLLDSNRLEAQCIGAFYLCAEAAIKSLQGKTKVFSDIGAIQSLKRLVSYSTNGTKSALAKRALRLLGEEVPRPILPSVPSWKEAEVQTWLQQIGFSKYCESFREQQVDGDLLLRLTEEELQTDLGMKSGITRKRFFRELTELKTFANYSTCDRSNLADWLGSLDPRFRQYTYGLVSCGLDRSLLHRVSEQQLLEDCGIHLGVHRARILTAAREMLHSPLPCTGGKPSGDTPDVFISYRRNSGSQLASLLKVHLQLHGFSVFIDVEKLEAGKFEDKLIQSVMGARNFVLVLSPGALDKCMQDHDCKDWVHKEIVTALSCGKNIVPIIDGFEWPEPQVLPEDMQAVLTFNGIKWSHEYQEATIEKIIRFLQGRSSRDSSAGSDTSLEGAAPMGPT

[10] = viability rescue of complex I mutant cybrids, primary screen, cell-based, galactose medium, ATP luminescence (AID 1645843;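 active = z-score of at least 1.8 in each of two replicates, scored against plate mean and spread of sample wells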;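 also: positive z means more ATP and so rescue of galactose-driven cybrid death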); settings: complex I mutant cybrid cells, 72 h, stronger effect = higher value
[11] = stronger effect = lower value, cell number ratio, induced over uninduced
[12] = measured here: relative caspase fold change +Dox/-Dox
[13] = measured here: total cells with miR-34 induction, stronger effect = lower value
[14] = measured here: total cells without miR-34 induction
[15] = MELAS cybrid survival, CellTiter-Glo 48 h, stronger effect = higher value
[16] = Rieske KO mouse fibroblast survival, CellTiter-Glo 72 h

**Q.** Which outcome [1] does the source give for `Cc1nc(-c2ccc(OCC(C)C)c(C#N)c2)sc1C(=O)O` here?
**A.** inactive

**Q.** What about the outcome [2] of the same molecule?
**A.** inactive

**Q.** And the outcome [3]?
**A.** inactive

**Q.** What about the outcome [4] of the same molecule?
**A.** inactive

**Q.** What about the fold change [5, 11] of the same molecule?
**A.** 0.998 (inactive) and 0.915 (inactive)

**Q.** And the fold change [5, 12]?
**A.** 0.915 and 0.811

**Q.** And the cell count [5, 13]?
**A.** 8870 and 7400

**Q.** What about the cell count [5, 14] of the same molecule?
**A.** 8880 and 8080

**Q.** And the SSMD [6]?
**A.** 1.2

**Q.** And the cell count [6]?
**A.** 6840

**Q.** What about the plate-normalised HSF1 focus index [6] of the same molecule?
**A.** 1.06 (inactive)

**Q.** And the z-score [7, 15]?
**A.** 0.976 (inactive)

**Q.** And the z-score [7, 16]?
**A.** 0.13

**Q.** What about the viability ([8]; at 0.000305 µM, OCI-C5x cells, with rucaparib 10 µM, 100% = cells with rucaparib alone) of the same molecule?
**A.** 118% (inactive)

**Q.** And the viability ([8]; at 0.000305 µM, OCI-C5x cells, without rucaparib)?
**A.** 111% (inactive)

**Q.** What about the viability ([8]; at 0.000305 µM, OCI-P5x cells, with rucaparib 20 µM, 100% = cells with rucaparib alone) of the same molecule?
**A.** 91.2% (active)

**Q.** What about the viability ([8]; at 0.000305 µM, OCI-P5x cells, without rucaparib) of the same molecule?
**A.** 99.9% (active)

**Q.** What about the viability ([8]; at 0.00122 µM, OCI-C5x cells, with rucaparib 10 µM, 100% = cells with rucaparib alone) of the same molecule?
**A.** 115% (inactive)

**Q.** And the viability ([8]; at 0.00122 µM, OCI-C5x cells, without rucaparib)?
**A.** 122% (inactive)

**Q.** What about the viability ([8]; at 0.00122 µM, OCI-P5x cells, with rucaparib 20 µM, 100% = cells with rucaparib alone) of the same molecule?
**A.** 102% (inactive)

**Q.** And the viability ([8]; at 0.00122 µM, OCI-P5x cells, without rucaparib)?
**A.** 99.6% (active)

**Q.** And the viability ([8]; at 0.00488 µM, OCI-C5x cells, with rucaparib 10 µM, 100% = cells with rucaparib alone)?
**A.** 112% (inactive)

**Q.** And the viability ([8]; at 0.00488 µM, OCI-C5x cells, without rucaparib)?
**A.** 109% (inactive)

**Q.** And the viability ([8]; at 0.00488 µM, OCI-P5x cells, with rucaparib 20 µM, 100% = cells with rucaparib alone)?
**A.** 109% (inactive)

**Q.** What about the viability ([8]; at 0.00488 µM, OCI-P5x cells, without rucaparib) of the same molecule?
**A.** 100% (inactive)

**Q.** And the viability ([8]; at 0.0195 µM, OCI-C5x cells, with rucaparib 10 µM, 100% = cells with rucaparib alone)?
**A.** 111% (inactive)

**Q.** And the viability ([8]; at 0.0195 µM, OCI-C5x cells, without rucaparib)?
**A.** 110% (inactive)

**Q.** What about the viability ([8]; at 0.0195 µM, OCI-P5x cells, with rucaparib 20 µM, 100% = cells with rucaparib alone) of the same molecule?
**A.** 105% (inactive)

**Q.** What about the viability ([8]; at 0.0195 µM, OCI-P5x cells, without rucaparib) of the same molecule?
**A.** 104% (inactive)

**Q.** What about the viability ([8]; at 0.0781 µM, OCI-C5x cells, with rucaparib 10 µM, 100% = cells with rucaparib alone) of the same molecule?
**A.** 109% (inactive)

**Q.** What about the viability ([8]; at 0.0781 µM, OCI-C5x cells, without rucaparib) of the same molecule?
**A.** 112% (inactive)

**Q.** What about the viability ([8]; at 0.0781 µM, OCI-P5x cells, with rucaparib 20 µM, 100% = cells with rucaparib alone) of the same molecule?
**A.** 104% (inactive)

**Q.** And the viability ([8]; at 0.0781 µM, OCI-P5x cells, without rucaparib)?
**A.** 108% (inactive)

**Q.** What about the viability ([8]; at 0.313 µM, OCI-C5x cells, with rucaparib 10 µM, 100% = cells with rucaparib alone) of the same molecule?
**A.** 110% (inactive)

**Q.** What about the viability ([8]; at 0.313 µM, OCI-C5x cells, without rucaparib) of the same molecule?
**A.** 109% (inactive)

**Q.** And the viability ([8]; at 0.313 µM, OCI-P5x cells, with rucaparib 20 µM, 100% = cells with rucaparib alone)?
**A.** 97.1% (active)

**Q.** And the viability ([8]; at 0.313 µM, OCI-P5x cells, without rucaparib)?
**A.** 109% (inactive)

**Q.** What about the viability ([8]; at 1.25 µM, OCI-C5x cells, with rucaparib 10 µM, 100% = cells with rucaparib alone) of the same molecule?
**A.** 108% (inactive)

**Q.** What about the viability ([8]; at 1.25 µM, OCI-C5x cells, without rucaparib) of the same molecule?
**A.** 118% (inactive)

**Q.** And the viability ([8]; at 1.25 µM, OCI-P5x cells, with rucaparib 20 µM, 100% = cells with rucaparib alone)?
**A.** 102% (inactive)

**Q.** And the viability ([8]; at 1.25 µM, OCI-P5x cells, without rucaparib)?
**A.** 109% (inactive)

**Q.** And the viability ([8]; at 5 µM, OCI-C5x cells, with rucaparib 10 µM, 100% = cells with rucaparib alone)?
**A.** 118% (inactive)

**Q.** And the viability ([8]; at 5 µM, OCI-C5x cells, without rucaparib)?
**A.** 134% (inactive)

**Q.** And the viability ([8]; at 5 µM, OCI-P5x cells, with rucaparib 20 µM, 100% = cells with rucaparib alone)?
**A.** 103% (inactive)

**Q.** And the viability ([8]; at 5 µM, OCI-P5x cells, without rucaparib)?
**A.** 108% (inactive)

**Q.** What about the remaining NAD [9] of the same molecule?
**A.** 10 nM (inactive)

**Q.** Which outcome [1] does the source give for `CN(C)CC/C=C1/c2ccccc2COc2ccc(CC(=O)O)cc21` here?
**A.** inactive

**Q.** What about the outcome [2] of the same molecule?
**A.** inactive

**Q.** What about the outcome [3] of the same molecule?
**A.** inactive

**Q.** And the outcome [4]?
**A.** inactive

**Q.** And the fold change [5, 11]?
**A.** 0.88 (inactive)

**Q.** What about the fold change [5, 12] of the same molecule?
**A.** 0.692

**Q.** And the cell count [5, 13]?
**A.** 9640

**Q.** What about the cell count [5, 14] of the same molecule?
**A.** 10900

**Q.** And the z-score [7, 15]?
**A.** 0.699 (inactive) and 0.823 (inactive)

**Q.** What about the z-score [7, 16] of the same molecule?
**A.** -0.41 and 0.615

**Q.** And the z-score [10]?
**A.** 0.505 (inactive)

From PubChem BioAssay
